Laboratory results published in PubChem BioAssay.

target: Torsin-1A (Homo sapiens) (UniProt O14656); assay: torsin A mutant lysate binding on microarrays – cell lysate, small-molecule microarray, COS7 lysate, 635/667 nm fluorescence, primary screen (AID 1150); conditions: COS7 hTOR1A mutant lysate, 635 nm fluorescence, higher = more signal;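 further: score pools 667 nm emission and signal to noise measuring lysate protein binding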
Sequence (O14656 whole entry, looked up): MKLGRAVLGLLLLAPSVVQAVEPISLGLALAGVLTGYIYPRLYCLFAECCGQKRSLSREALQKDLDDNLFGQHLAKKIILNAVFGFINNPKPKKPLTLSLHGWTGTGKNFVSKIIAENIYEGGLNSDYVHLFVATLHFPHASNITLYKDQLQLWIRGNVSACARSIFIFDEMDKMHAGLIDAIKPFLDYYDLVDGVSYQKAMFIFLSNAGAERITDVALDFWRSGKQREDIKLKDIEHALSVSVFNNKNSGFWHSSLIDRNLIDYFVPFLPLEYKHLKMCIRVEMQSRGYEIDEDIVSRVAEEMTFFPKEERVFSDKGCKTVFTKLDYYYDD

| SMILES | composite z-score |
| --- | --- |
| CCCC=C(CCC)[C@@H](NC(=O)c1ccc(C(=O)OC)cc1)c1ccc(C(=O)OC)cc1 | -0.415 |
| Cc1ccc(S(=O)(=O)N2[C@@H](c3ccccc3)C(C(=O)O)=CC[C@H]2c2ccc(F)cc2)cc1 | 1.64 |
| C=C(C(=O)CC[C@@H](OC(=O)c1ccccc1-c1ccccc1C(=O)O)c1cccc(OCCO)c1)C(C)C | 1.59 |
| COC(=O)c1c2oc(c1C(=O)OC)C(=O)N[C@H](Cc1ccccc1)Cn1cc(nn1)C1(CCCCC1)NC(=O)N[C@H](CO)CC2 | 0.29 |
| C=CCNC(=O)[C@@H]1[C@H]2C(=O)O[C@H](c3ccccc3)[C@H](c3ccccc3)N2[C@H](c2ccc(O)cc2)[C@@]12C(=O)Nc1ccc(C#CC3=CCCCC3)cc12 | 0.975 |
| CC(C)(C)OC(=O)CC[C@]1(C(=O)N2CCOCC2)COC(c2ccc(OCCCO)cc2)=N1 | 1.48 |
| C=CC[C@]1(C(=O)NCC(O)CO)N=C(c2ccc(OCCCO)cc2)O[C@H]1c1ccccc1CN=[N+]=[N-] (some centres undefined) | 2.58 |
| CCOC(=O)C1=CCC(c2cccn2C(=O)OC(C)(C)C)N(S(=O)(=O)c2ccc(C)cc2)C1 (centres undefined) | 0.461 |
| COc1cc(Cc2cc3c(c(-c4ccccc4)n2)[Si](C(C)C)(C(C)C)OC3)cc(OC)c1OC | -0.141 |
| COCCCNC(=O)[C@@]1(Cc2ccccc2I)c2ccccc2C(=O)N(Cc2ccccc2C(F)(F)F)[C@H]1c1ccc(CO)cc1 | -0.0514 |
| COc1ccc(CCNC(=O)[C@@H]2c3ccccc3C(=O)N(C(C)C)[C@H]2c2ccc(CO)cc2)cc1 | 0.0739 |
| Cc1ccc(N2C(=O)c3ccccc3[C@@H](C(=O)NCCN3CCOCC3)[C@@H]2c2ccc(CO)cc2)nc1 | -1.65 |
| COc1cc2c(cc1O)C(C)N(Cc1sc3ccccc3c1Cl)CC2 (centres undefined) | -1.28 |
| CC(C)(C)OC(=O)CC[C@@]1(C(=O)N2CCOCC2)N=C(c2ccc(OCCCO)cc2)O[C@@H]1c1ccccc1CN=[N+]=[N-] | 2.23 |
| CC[C@@H](O[Si](C#C[Si](C(C)C)(C(C)C)C(C)C)(C(C)C)C(C)C)c1cn([C@H](C)c2ccccc2)nn1 | 0.458 |

system: Sonic hedgehog protein (Shh); assay: Sonic hedgehog microarray binding compounds – biochemical, small-molecule microarray, 635/667 nm fluorescence, primary screen (AID 1151); conditions: 635 nm fluorescence, higher = more signal;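 further: Shh protein binding to compounds spotted on small-molecule microarray slides; score combines spot fluorescence intensity with signal-to-noise across triplicate slides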

| SMILES | composite z-score |
| --- | --- |
| CN1C2C=C(c3ccc(CO)cc3)C(C3C(=O)N(C(N)=O)C(=O)C32)C1C1CC1 (centres undefined) | -0.104 |
| COc1cc(Cc2cc3c(c(CCc4ccccc4)n2)[Si](C(C)C)(C(C)C)O[C@H]3c2ccccc2)cc(OC)c1OC | -0.418 |
| C=CCOC(=O)[C@H]1[C@@H]2C(=O)O[C@@H](c3ccccc3)[C@@H](c3ccccc3)N2[C@@H](c2ccc(OCCOC(=O)[C@@H]3C[C@@H]4C(=O)N[C@@H](Cc5ccccc5)C(=O)N4[C@@H]3c3ccc(O)cc3)cc2)[C@]12C(=O)Nc1ccc(I)cc12 | 1.93 |
| CCOC(=O)C1=CC[C@@H](c2ccccc2)N(S(=O)(=O)c2ccc(C)cc2)[C@@H]1C#N | -0.0766 |
| C=CC[C@]1(C(N)=O)N=C(c2ccc(OCCCO)cc2)O[C@H]1c1ccccc1N=[N+]=[N-] | 0.0211 |
| COc1ccc(CCNC(=O)[C@@H]2c3ccccc3C(=O)N(Cc3cc(F)cc(C(F)(F)F)c3)[C@H]2c2ccc(CO)cc2)cc1 | 0.618 |
| CC(C)C[C@@H]1NC(=O)[C@@H]2C[C@H](C(=O)NCCCCCNC(=O)CS)[C@H](c3ccc(O)cc3)N2C1=O | 1.99 |
| C=CCNC(=O)[C@@H]1[C@H]2C(=O)O[C@H](c3ccccc3)[C@H](c3ccccc3)N2[C@H](c2ccc(OCCO)cc2)[C@@]12C(=O)N(C(=O)OCCOC)c1ccccc12 | 0.957 |
| CCCCC(=C=CC[C@@H](O)c1ccccc1OCCO)C[C@@H](O)c1ccccn1 | 0.897 |
| O=C1O[C@@H](c2ccccc2)[C@@H](c2ccccc2)N2[C@@H](c3ccccc3OCCO)[C@]3(C(=O)Nc4ccc(C#CC5(O)CCCCCC5)cc43)[C@@H](C(=O)N3CCCCCCC3)[C@H]12 | 2.06 |
| CCCCC(=C=CC[C@H](O)c1ccccc1OCCO)CCO | 0.704 |
| C=CCNC(=O)[C@@H]1[C@H]2C(=O)O[C@H](c3ccccc3)[C@H](c3ccccc3)N2[C@H](c2ccc(OCCO)cc2)[C@@]12C(=O)Nc1ccc(C#CC3=CCCCC3)cc12 | 1.66 |
| COCCOC(=O)N1C(=O)[C@@]2(c3cc(C#CCCO)ccc31)[C@H](c1ccc(O)cc1)N1[C@H](c3ccccc3)[C@H](c3ccccc3)OC(=O)[C@H]1[C@@H]2C(=O)NC[C@H](O)c1ccccc1 | 1.03 |
| [N-]=[N+]=Nc1ccccc1C[C@]1(C(=O)N2CCCCC2)N=C(c2ccc(OCCCO)cc2)O[C@H]1c1ccccc1 | 1.05 |
